In PubChem BioAssay (Tox21):
Records with an inconclusive call do not appear. Active and inactive are the calls of the source. Unless noted, calls follow the shape of the dose curve; as a rule, active = well fitted curve in the direction sought with a large enough effect in the repeat runs; inconclusive = weak or mixed curves; inactive = no such curve, though single readings can be large; an effect the other way counts as inactive or inconclusive.

Columns and labels:
[1] = qHTS assay to identify small molecule agonists of the farnesoid-X-receptor (FXR) signaling pathway - cell viability counter screen (AID 743218); also: nearly all actives have a fitted effect of over 45% in size
Method in brief: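 HEK 293T FXR-bla cells; 5 h pre-incubation, 16 h compound exposure at 37 C; LiveBLAzer substrate 2 h RT, then CellTiter-Glo 30 min RT, luminescence.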

[2] = qHTS assay to identify small molecule antagonists of the farnesoid-X-receptor (FXR) signaling pathway - cell viability counter screen (AID 743221; active = well fitted cell-killing curve with a large enough effect in the repeat runs, not every such curve was filed as active; also: nearly all actives have a fitted effect of over 50% in size)
Method in brief: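 Here viability was scored by luminescence after CellTiter-Glo addition to wells already read for beta-lactamase. Prior treatment: compound plus CDCA (50 uM final), 16 h, 37 C, HEK 293T FXR-bla cells.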

[3] = qHTS assay to identify small molecule agonists of the vitamin D receptor (VDR) signaling pathway - cell viability counter screen (AID 743224); also: nearly all actives have a fitted effect of over 50% in size; also: potency is read from the fitted curve at half-maximal effect
Method in brief: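 Luminescence from CellTiter-Glo, read after 30 min at room temperature, reports viability of VDR-bla cells treated with compounds for 16 h at 37C in the wells used for the beta-lactamase FRET read.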

[4] = qHTS assay to identify small molecule antagonists of the vitamin D receptor (VDR) signaling pathway - cell viability counter screen (AID 743225); also: nearly all actives have a fitted effect of over 50% in size
Method in brief: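 Compounds were pinned onto VDR-bla HEK 293T cells together with 1-alpha,25-dihydroxyvitamin D3 at 3 nM final. After 16 h at 37C and 5% CO2 plus the reporter readout, cell viability was measured by CellTiter-Glo luminescence (30 min, room temperature).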

[5] = qHTS assay to identify small molecule agonists of the NFkB signaling pathway - cell viability counter screen (AID 1159515; calls by dose curve; also: series mostly up to about 61 µM; nearly all actives have a fitted effect of over 55% in size)
Method in brief: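 Luminescence from CellTiter-Glo (30 min, room temperature) gives viability, measured in the same wells as the beta-lactamase reporter read. Cells were NFkB-bla ME-180, 2,000 per well, treated 5 hr with compounds.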

[6] = qHTS assay to identify small molecule agonists of the endoplasmic reticulum stress response signaling pathway (AID 1159516; active = well fitted activation curve with a large enough effect in the signal ratio in the repeat runs, not every such curve was filed as active; the % refers to the signal ratio)
Method in brief: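 Read-out is beta-lactamase cleavage of a FRET substrate (405 nm excitation; 460 and 530 nm emissions) in ESRE-bla HeLa cells after a 5 hr compound exposure at 37 C. Substrate incubation ran 2 hr at room temperature.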

[7] = qHTS assay to identify small molecule antagonists of the retinoid-related orphan receptor gamma (ROR-gamma) signaling pathway - cell viability counter screen (AID 1159520); also: nearly all actives have a fitted effect of over 50% in size
Method in brief: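 Tet-on ROR gamma CHO cells (1,000/well) were plated 4 hr, given compounds in DMSO for 2 hr at 37 C, then induced with 1 uM final doxycycline for 16 hr. Viability was read as ATP by CellTiter-Glo luminescence after 30 min.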

[8] = molecular target: Nuclear receptor ROR-gamma (Homo sapiens) (UniProt P51449); assay: qHTS assay to identify small molecule antagonists of the retinoid-related orphan receptor gamma (ROR-gamma) signaling pathway (AID 1159521; also: nearly all actives have a fitted effect of over 50% in size; also: potency is read from the fitted curve at half-maximal effect)
Method in brief: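 Test compounds were applied to Tet-on RORγ CHO cells 2 h ahead of doxycycline hyclate (1 uM final). Luciferase reporter activity was quantified by luminescence after 16 h at 37 C and 5% CO2.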

[9] = qHTS assay to identify small molecule agonists of the AP-1 signaling pathway - cell viability counter screen (AID 1159525; calls by dose curve; also: nearly all actives have a fitted effect of over 55% in size)
Method in brief: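 ME-180 AP-1-bla, 2500 cells/well, Opti-MEM + 0.5% dialyzed FBS; overnight 37 °C; cpd 15-pt titration, 5 h 37 °C; CellTiter-Glo 30 min RT; luminescence read; normalised to TOAB and DMSO controls.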

[10] = qHTS assay to identify small molecule agonists of the AP-1 signaling pathway (AID 1159526; calls by dose curve; also: potency is read from the fitted curve at half-maximal effect)
[11] = qHTS assay to identify small molecule antagonists of the peroxisome proliferator-activated receptor delta (PPARd) signaling pathway - cell viability counter screen (AID 743213); also: nearly all actives have a fitted effect of over 50% in size
Method in brief: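 HEK293H PPARd UAS-bla cells, 5 h pre-incubation, compound + L165041 300 nM final, 17 h 37 C; B/G FRET substrate 2 h RT; then CellTiter-Glo 30 min RT, luminescence.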

[12] = molecular target: Vitamin D3 receptor (Homo sapiens) (UniProt P11473); assay: qHTS assay to identify small molecule agonists of the vitamin D receptor (VDR) signaling pathway (AID 743222; calls by dose curve)
Vitamin D3 receptor (Homo sapiens), sequence (P11473 whole entry, looked up): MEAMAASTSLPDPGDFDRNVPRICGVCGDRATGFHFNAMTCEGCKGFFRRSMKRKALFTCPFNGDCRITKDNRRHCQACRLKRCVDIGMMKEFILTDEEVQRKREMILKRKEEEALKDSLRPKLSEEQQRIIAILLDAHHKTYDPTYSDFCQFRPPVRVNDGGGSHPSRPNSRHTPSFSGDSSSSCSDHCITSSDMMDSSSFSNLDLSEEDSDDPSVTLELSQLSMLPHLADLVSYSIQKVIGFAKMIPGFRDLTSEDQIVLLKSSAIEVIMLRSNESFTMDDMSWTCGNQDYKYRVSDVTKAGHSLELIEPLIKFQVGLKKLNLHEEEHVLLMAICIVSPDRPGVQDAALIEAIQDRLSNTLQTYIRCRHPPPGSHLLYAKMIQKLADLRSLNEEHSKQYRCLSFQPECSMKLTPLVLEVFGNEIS
Method in brief: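 VDR-bla cells, 2,000/well; 4 h preincubation 37C; cpd (DMSO) 16 h; LiveBLAzer B/G substrate 2 h RT; fluorescence intensity read.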

[13] = molecular target: Vitamin D3 receptor (Homo sapiens) (UniProt P11473); assay: qHTS assay to identify small molecule antagonists of the vitamin D receptor (VDR) signaling pathway (AID 743223; active = well fitted inhibition curve with a large enough effect in the signal ratio in the repeat runs, not every such curve was filed as active; the % refers to the signal ratio)
Method in brief: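 Inhibition of agonist-driven VDR signalling is scored in VDR-bla cells: 3 nM final 1alpha,25-dihydroxyvitamin D3 plus compound, 16 h at 37C, then beta-lactamase detection by FRET substrate fluorescence after 2 h.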

[14] = qHTS assay to identify small molecule agonists of the peroxisome proliferator-activated receptor delta (PPARd) signaling pathway - cell viability counter screen (AID 743211); also: nearly all actives have a fitted effect of over 55% in size
Method in brief: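 In the same wells used for beta-lactamase reporter measurement, cytotoxicity is scored by CellTiter-Glo. HEK293H PPARd-bla cells receive compound for 17 h at 37C following a 5 h settling period.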

[15] = molecular target: Peroxisome proliferator-activated receptor delta (Homo sapiens) (UniProt Q03181); assay: qHTS assay to identify small molecule agonists of the peroxisome proliferator-activated receptor delta (PPARd) signaling pathway (AID 743212; calls by dose curve)
Peroxisome proliferator-activated receptor delta (Homo sapiens), sequence (Q03181 whole entry, looked up): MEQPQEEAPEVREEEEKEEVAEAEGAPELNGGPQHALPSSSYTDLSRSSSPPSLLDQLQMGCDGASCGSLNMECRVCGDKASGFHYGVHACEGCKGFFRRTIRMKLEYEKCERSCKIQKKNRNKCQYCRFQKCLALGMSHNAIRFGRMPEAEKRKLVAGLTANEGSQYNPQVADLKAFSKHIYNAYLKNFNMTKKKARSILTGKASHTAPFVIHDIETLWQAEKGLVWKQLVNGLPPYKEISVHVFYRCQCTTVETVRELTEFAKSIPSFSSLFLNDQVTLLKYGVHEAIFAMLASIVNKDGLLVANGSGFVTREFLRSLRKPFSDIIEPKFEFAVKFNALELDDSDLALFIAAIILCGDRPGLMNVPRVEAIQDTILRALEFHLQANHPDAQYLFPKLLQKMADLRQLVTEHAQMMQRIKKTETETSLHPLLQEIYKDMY
Method in brief: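 GeneBLAzer PPARd UAS-bla HEK293H cells (beta-lactamase reporter under UAS control), plated and rested 5 h at 37 C, then exposed to compounds in DMSO at 37 C; LiveBLAzer B/G FRET substrate added, 2 h room temperature, fluorescence read.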

[16] = molecular target: Peroxisome proliferator-activated receptor delta (Homo sapiens) (UniProt Q03181); assay: qHTS assay to identify small molecule antagonists of the peroxisome proliferator-activated receptor delta (PPARd) signaling pathway (AID 743215; active = well fitted inhibition curve with a large enough effect in the signal ratio in the repeat runs, not every such curve was filed as active; the % refers to the signal ratio;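 also: cells stimulated with agonist L165041 at 300 nM final during compound exposure; series mostly up to about 62 µM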)
Method in brief: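 Read-out is beta-lactamase FRET fluorescence, measured 2 h after substrate addition at room temperature. Beforehand, UAS-bla HEK293H cells carrying the PPARd reporter were exposed to compounds with L165041 at 300 nM final for 17 h at 37 C.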

[17] = molecular target: Retinoic acid receptor RXR-alpha (Homo sapiens) (UniProt P19793); assay: qHTS assay to identify small molecule agonists of the RXR signaling pathway (AID 1159527; calls by dose curve; also: nearly all actives have a fitted effect of over 35% in size)
Retinoic acid receptor RXR-alpha (Homo sapiens), sequence (P19793 whole entry, looked up): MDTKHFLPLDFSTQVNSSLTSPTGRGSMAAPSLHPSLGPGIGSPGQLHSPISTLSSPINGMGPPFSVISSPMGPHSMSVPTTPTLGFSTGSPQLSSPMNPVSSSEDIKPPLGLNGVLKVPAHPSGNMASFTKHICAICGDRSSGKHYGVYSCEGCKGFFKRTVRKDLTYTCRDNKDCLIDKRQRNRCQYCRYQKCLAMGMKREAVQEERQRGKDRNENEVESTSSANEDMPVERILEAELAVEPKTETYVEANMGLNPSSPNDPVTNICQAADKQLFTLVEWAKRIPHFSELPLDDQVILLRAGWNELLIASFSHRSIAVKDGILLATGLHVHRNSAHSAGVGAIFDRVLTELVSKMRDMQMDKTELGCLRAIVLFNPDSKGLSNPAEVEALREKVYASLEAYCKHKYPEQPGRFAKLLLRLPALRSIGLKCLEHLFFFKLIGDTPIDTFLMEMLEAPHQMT
Method in brief: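 Using 9-cis retinoic acid as the reference agonist, chemicals were tested in HEK 293T cells […] for 16 hr; substrate loading lasted 2 hr at room temperature.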

[18] = molecular target: Bile acid receptor (Homo sapiens) (UniProt Q96RI1); assay: qHTS assay to identify small molecule agonists of the farnesoid-X-receptor (FXR) signaling pathway (AID 743220; active = well fitted activation curve with a large enough effect in the signal ratio in the repeat runs, not every such curve was filed as active; the % refers to the signal ratio)
Bile acid receptor (Homo sapiens), sequence (Q96RI1 whole entry, looked up): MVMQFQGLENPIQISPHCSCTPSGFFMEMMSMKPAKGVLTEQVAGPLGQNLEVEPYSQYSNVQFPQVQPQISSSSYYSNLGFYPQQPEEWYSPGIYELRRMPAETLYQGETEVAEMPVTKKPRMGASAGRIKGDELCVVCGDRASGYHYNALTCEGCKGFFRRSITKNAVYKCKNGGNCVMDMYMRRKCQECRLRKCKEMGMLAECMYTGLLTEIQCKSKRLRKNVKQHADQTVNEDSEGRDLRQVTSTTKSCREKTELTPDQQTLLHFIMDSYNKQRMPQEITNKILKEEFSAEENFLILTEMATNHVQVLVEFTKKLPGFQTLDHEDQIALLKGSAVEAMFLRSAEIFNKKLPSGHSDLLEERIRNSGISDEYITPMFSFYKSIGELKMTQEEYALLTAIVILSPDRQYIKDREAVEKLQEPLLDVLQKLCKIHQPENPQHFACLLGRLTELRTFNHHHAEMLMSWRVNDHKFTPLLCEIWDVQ
Method in brief: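 Beta-lactamase reporter under UAS control in GeneBLAzer FXR HEK 293T cells (5000/well) measured with LiveBLAzer FRET substrate after 2 h at room temperature. Compound exposure lasted 16 h at 37C.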

[19] = molecular target: Bile acid receptor (Homo sapiens) (UniProt Q96RI1); assay: qHTS assay to identify small molecule antagonists of the farnesoid-X-receptor (FXR) signaling pathway (AID 743217; active = well fitted inhibition curve with a large enough effect in the signal ratio in the repeat runs, not every such curve was filed as active; the % refers to the signal ratio)
Method in brief: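 HEK 293T FXR-UAS-bla, 5000 cells/well; compound + CDCA 50 uM final; 16 h, 37 °C; B/G FRET substrate 2 h RT; fluorescence.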

Measured: Potency

Cc1ccc(O)c(N)c1
active: [3] 19.5 µM | [10] 55 µM
inactive: [1] | [2] | [4] | [5] | [6] | [7] | [8] | [9]

CC(C)NC[C@@H](O)COc1ccc(CC(N)=O)cc1
not listed: [14] | [15] | [16] | [17] | [18] | [19]
inactive: all other assays above

C=C(CC)C(=O)c1ccc(OCC(=O)O)c(Cl)c1Cl
inactive: [14] | [11] | [1] | [2] | [3] | [4] | [5] | [6] | [7] | [9]
active: [8] 54.1 µM

C#C[C@]1(OC(C)=O)CC[C@H]2[C@@H]3CCC4=C[C@@H](OC(C)=O)CC[C@@H]4[C@H]3CC[C@@]21C
active: [8] 33.5 µM
not listed: [9] | [10] | [13] | [14] | [17] | [18] | [19]
inactive: all other assays above

COc1cc(/C=C/c2ccccc2)oc(=O)c1
not listed: [12] | [15] | [17] | [18] | [19]
inactive: all other assays above

CC1=CCC(=C(C)C)CC1
not listed: [8] | [12] | [13] | [15] | [16] | [18] | [19]
inactive: all other assays above

CC(=O)Oc1cc2c(s1)CCN(C(C(=O)C1CC1)c1ccccc1F)C2 (configuration not stated)
not listed: [4] | [13] | [17] | [18] | [19]
inactive: all other assays above

OC[C@H]1O[C@H](O[C@H]2O[C@H](CO)[C@@H](O)[C@H](O)[C@H]2O)[C@H](O)[C@@H](O)[C@@H]1O
not listed: [13] | [14] | [15] | [16] | [17] | [19]
inactive: all other assays above

CN1CCN2c3ccccc3Cc3ccccc3C2C1 (configuration not stated)
not listed: [2] | [10] | [11] | [14] | [15] | [16] | [18] | [19]
inactive: all other assays above

C=CCn1c(=O)n(CC=C)c(=O)n(CC=C)c1=O
not listed: [11] | [15] | [17] | [18] | [19]
inactive: all other assays above

CCC(=O)OC(=O)CC
not listed: [1] | [12] | [13] | [14] | [15] | [17]
inactive: all other assays above

Cc1cccc2cccnc12
not listed: [8] | [15] | [18] | [19]
inactive: all other assays above
